97 molecules from PubChem BioAssay AID845 (Columbia University Molecular Screening Center, 2007) can be followed below.

About 390 (0.41%) of roughly 94,000 compounds were called active. The full list was thinned out, with actives kept by preference. Unmarked numbers belong to inactive results.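 How the source made its calls: active means cell count reduction more than 3 SD above the screen-wide mean (cut at about 70% in these data); inactive means the rest.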

The assay in a line: HUVEC cell count loss after compound exposure – imaging, Hoechst nuclear count, IL-1B stimulus, cytotoxicity control for IL-1B NFkB translocation project, primary screen (AID 845).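 Further: normalized per plate to untreated control cells as the no-loss baseline.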 The note with it: IL-1B stimulated, at 2 µM, active compounds read high.
On to `Cc1ccc(CNC(=O)CCNS(=O)(=O)c2cccc3nonc23)cc1`, for which the cell count reduction was 1.4%.
As to `O=C(NC(=O)c1ccccc1)NC(=O)c1ccccc1`, the cell count reduction was 15.2%.
As for `CCCCC(=O)N/N=C(\C)CC(=O)Nc1cc(Cl)ccc1OC`, the cell count reduction is 26.4%.
`CCC1(C)Cc2c(sc3nnn(CC(=O)Nc4ccc(Cl)cc4)c(=O)c23)CO1` (configuration not stated): the cell count reduction is -70.1%.
On to `Cc1ccc(N(NC(=O)C(C)(C)O)C(=O)c2ccccc2)cc1C`, for which the cell count reduction was 6.7%.
For the molecule `O=C(CSc1nc2ncccc2[nH]1)Nc1ccc2c(c1)OCCO2`, the cell count reduction was 89.4% (active).
`O=C(CSc1nnnn1C1CCCC1)Nc1ccc2c(c1)OCCO2`: the cell count reduction was -2.1%.
As for `O=C(CSc1nc(C2CC2)nc2ccccc12)Nc1ccc2c(c1)OCCO2`, the cell count reduction was -22.6%.
In the case of `COc1ccc(C2=Nc3cc(C)ccc3OC2)cc1`, the cell count reduction is -0.6%.
As to `CC1(C)CC(=O)C=C(NCCCNC2CCCCC2)C1`, the cell count reduction was -6.9%.
With `CC1(C)CC(=O)C=C(NCCN2CCNCC2)C1`, the cell count reduction is 1.4%.
With `CC1(C)CC(=O)C=C(NCCCN2CCCC2=O)C1`, the cell count reduction was 80.6% (active).
Consider `CCN1CCCC1Cn1cnc2c([nH]c3cc(OC)ccc32)c1=O` (configuration not stated), for which the cell count reduction was -4.3%.
In the case of `O=C(OCC#CCSc1nnc(-c2ccncc2)o1)c1sc2ccccc2c1Cl`, the cell count reduction was -23.8%.
Under `O=C(O)COc1ccc(-c2nccc(-c3cccs3)n2)cc1` stands -10.6%; under `CC(C)(CNC(=O)c1cc(=O)[nH]c2ccccc12)N1CCOCC1`, -104%; under `C=C(C)CSc1nnc(-c2ccc(C)cc2)n1N`, 3.8%.
For the molecule `COc1ccc(NC(=O)Cn2c(=O)n(Cc3ccco3)c(=O)c3ccccc32)cc1`, the cell count reduction was 6.6%.
Under `O=C(CSc1nnc(Cn2cnc3ccccc32)o1)c1ccccc1` stands 92.1% (active); under `O=C(CSc1nnc(-c2c[nH]c3ccccc23)o1)c1ccccc1`, -13.9%; under `CC(=O)Nc1ccc(C(=O)CSc2nnc(Cc3ccccc3)o2)cc1`, -22.8%.
Take `ONC(=Nc1ccc(Cl)cc1)c1ccccc1Cl`: the cell count reduction is 6.7%.
As to `CCOC(=O)c1sc(NC(=O)CSc2nc(C)cc(C(F)(F)F)n2)c(C#N)c1C`, the cell count reduction was 10.7%.
For the molecule `CCc1ccccc1NC(=O)CN(C)S(=O)(=O)c1ccc2c(c1)c(=O)n(C)c(=O)n2C`, the cell count reduction was 11.6%.
Under `Clc1cccc(N=C2NN=C(c3ccc4c(c3)OCCO4)CS2)c1` stands 12.3%; under `Cc1c(Br)cc(C(=O)N2CCCCCC2)c(C)c1C`, -25.3%.
Turning to `COc1ccc(C(=O)N2CCc3cc(OC)c(OC)cc3C2c2cccc([N+](=O)[O-])c2)cc1` (configuration not stated), the cell count reduction is 5.9%.
Under `c1cncc(-c2nnc3n2C2(CCCCC2)Cc2ccccc2-3)c1` stands -33.1%; under `c1ccc(C2CCC(N3CCC(N4CCCCC4)CC3)CC2)cc1` (configuration not stated), 11.9%.
With `CSc1nnc2c(n1)OC(c1cn(C)c3ccccc13)N(C(C)=O)c1ccccc1-2` (configuration not stated), the cell count reduction is 90.8% (active).
As for `CSc1nnc2c(n1)OC(c1ccsc1)N(C(C)=O)c1ccccc1-2` (configuration not stated), the cell count reduction was -22.1%.
Regarding `CCN(CC)CCNC(=O)C1c2ccccc2C(=O)N(C)C1c1cn(C)c2ccccc12` (configuration not stated), the cell count reduction was 0.9%.
For the molecule `N#CCCn1ncc2ccccc21`, the cell count reduction is -33.3%.
`N#CCCn1cnc2ccccc21`: the cell count reduction was 84.1% (active).
As to `COCCOCCn1cnc2ccccc21`, the cell count reduction is 11%.
For the molecule `Cc1ccsc1/C=C1\SC(N2CCOCC2)=NC1=O`, the cell count reduction was 17%.
The value for `COc1ccc(CN2CCCCC2C)cc1OC` (configuration not stated) was -72.7%; that for `CCOC(=O)C(C)n1cnc2sc(C)c(C)c2c1=O` (configuration not stated) was -9.7%.
On to `O=C1c2ccccc2C(=O)c2c1cccc2N1CCN(CCO)CC1`, for which the cell count reduction was -12.4%.
Take `Clc1ccc(CSc2nnc(/C=C/c3ccccc3)o2)c(Cl)c1`: the cell count reduction was -46.7%.
In the case of `COc1ccc(OC)c(C(=O)CSc2nnc(-c3cccs3)o2)c1`, the cell count reduction is -23.7%.
On to `Nc1ccc(C(=O)OCC(=O)NC2CCCc3ccccc32)cc1[N+](=O)[O-]` (configuration not stated), for which the cell count reduction was -106%.
Take `O=C(CN1CCCCCC1)N1c2ccccc2Sc2ccc(C(F)(F)F)cc21`: the cell count reduction was -33.3%.
For the molecule `Cc1cc(Oc2ccccc2)nc(N2CCOCC2)n1`, the cell count reduction is -31.8%.
On to `COc1cccc(-c2nnc(SCCOc3ccc4c(C)cc(=O)oc4c3)o2)c1`, for which the cell count reduction was 10.8%.
The value for `O=[N+]([O-])c1ccc(Oc2ccc(F)cc2Br)c2ccncc12` was 5.4%; that for `NC(=O)CSc1oc(-c2cccs2)nc1S(=O)(=O)c1ccccc1` was 72.9% (active).
For the molecule `CCOC(=O)COc1cc(OCC(=O)OCC)c2c(=O)cc(-c3ccccc3)oc2c1`, the cell count reduction is 7.8%.
`N#C/C(=C1/CCCN1)c1ccccn1`: the cell count reduction was 23%.
Consider `CCCc1ccc(OCC(=O)NNC(=S)NC(=O)c2ccco2)cc1`, for which the cell count reduction was -2.4%.
Under `Cc1oc2nc(SCC(=O)Nc3ccc(S(N)(=O)=O)cc3)nc(NC(=O)c3ccccc3)c2c1C` stands 13.5%.
Consider `CCCCOC(=O)Nc1sc2nc(C)cc(C)c2c1-n1cccc1`, for which the cell count reduction is -2.8%.
The value for `Cc1cc([N+](=O)[O-])c(N2CCC[C@@H]2C(=O)O)c([N+](=O)[O-])c1` was -39.6%; that for `CCC(C(=O)NCc1ccc(OC)cc1)n1nc(C)n2c(cc3occc32)c1=O` (configuration not stated) was 9.6%; that for `CC(C)C(C)NC(=O)COc1ncnc2ccccc12` (configuration not stated) was -6.1%.
On to `Cc1ccc(OCCCC(=O)Nc2ccc(N3CCOCC3)cc2)cc1`, for which the cell count reduction was 10.3%.
Regarding `CCCOC(=O)C1=C(C)NC2=C(C(=O)C(C(=O)OC)C(C)C2)C1c1ccc(N(C)C)cc1` (configuration not stated), the cell count reduction was -20.9%.
The value for `Cc1ccc(Oc2ccc3c(c2)C(=O)N(c2cccc4cccnc24)C3=O)cc1` was -63.9%.
Take `O=C(NCCN1CCN(Cc2ccccc2)CC1)c1cc2c(=O)[nH]c3ccccc3c2s1`: the cell count reduction is 26.5%.
Take `O=C(CNS(=O)(=O)c1ccc(Br)s1)N1CCN(C(=O)c2ccco2)CC1`: the cell count reduction was 15.9%.
`CCOC(=O)COc1ccc(Cl)cc1C1NC(=O)NC(C)=C1C(C)=O` (configuration not stated): the cell count reduction was 87.6% (active).
For the molecule `O=C(CNC(=O)Cc1ccccc1)NCC(=O)OCC(=O)c1ccccc1Cl`, the cell count reduction was -68.8%.
The value for `CN1CCN(S(=O)(=O)c2ccc(N3CCN(S(=O)(=O)c4cccs4)CC3)nc2)CC1` was -0.9%.
`O=C(Nc1cccn(Cc2c(Cl)cccc2Cl)c1=O)c1ccc(Cl)cc1`: the cell count reduction was -1.3%.
Regarding `N#CC1=C(SCc2ccc(C#N)cc2)N=C(N)C(c2nc(-c3ccccc3)cs2)C12CCCCC2` (configuration not stated), the cell count reduction was 25.2%.
For the molecule `Cc1cc(-c2ccccc2)n2nc(C)c(-c3ccccc3)c2n1`, the cell count reduction is -18.8%.
Turning to `COc1ccc(Oc2coc3cc(OC(=O)c4cncc(Br)c4)ccc3c2=O)cc1`, the cell count reduction is 17.2%.
Consider `O=C(NCc1ccc(Cl)cc1)c1cc(=O)nc2sc(-c3ccccc3)nn12`, for which the cell count reduction is -3.6%.
Turning to `O=C(/C=C/Nc1ccccc1OC(F)(F)F)C(F)(F)F`, the cell count reduction was -22.1%.
With `O=C(O)CCCCc1nc2ccccc2s1`, the cell count reduction is 0.3%.
Under `COc1cccc(NC(=O)c2nn(C34CC5CC(CC(C5)C3)C4)cc2[N+](=O)[O-])c1` stands -1.4%.
For the molecule `COCCCNC(NC(=O)c1ccc(C)cc1)C(Cl)(Cl)Cl` (configuration not stated), the cell count reduction is -35.5%.
The value for `Cc1c(Br)c([N+](=O)[O-])nn1C(C)C(=O)Nc1nccs1` (configuration not stated) was 4.9%.
The value for `CCOc1ccccc1C1NC(=O)NC(C)=C1C(=O)OCc1ccco1` (configuration not stated) was 4.9%; that for `COc1ccc(/C=C(/NC(=O)c2ccc(C)cc2)c2nc3ccccc3[nH]2)cc1OC` was -9.1%; that for `Cc1cccc(N(CC(=O)N2CCOCC2)S(C)(=O)=O)c1` was -61.2%.
Under `COc1ccc(-c2cc(C(=O)n3cnc4ccccc43)c3ccccc3n2)cc1` stands -10%; under `O=C(NC(C(=O)NCCN1CCOCC1)C12CC3CC(CC(C3)C1)C2)C1CCCCC1` (configuration not stated), 0%; under `CCOCC(=O)Nc1sc2c(c1C(=O)OCC)CCCC2`, 92% (active).
With `Cc1cccc(CCNS(=O)(=O)c2ccc(S(=O)(=O)NC3CCCC3)cc2)c1`, the cell count reduction is -6.4%.
`Cc1cc(OC(=O)c2c(Cl)cccc2Cl)nc(C)n1`: the cell count reduction was 31.7%.
Under `COc1ccc(S(=O)(=O)Nc2ccc3c(c2)OCO3)cc1Cl` stands 81.3% (active); under `COc1ccc(C)cc1S(=O)(=O)Nc1cccc(Cl)c1Cl`, 6.2%; under `COC(=O)CNC(=O)c1ccccc1[N+](=O)[O-]`, 22.7%.
For the molecule `Cc1cc(=O)n2nc(N3CCCC(C(=O)N4CCN(C)CC4)C3)sc2n1` (configuration not stated), the cell count reduction was 85.7% (active).
`C/C=C/C(=O)Nc1nnc(C(C)C)s1`: the cell count reduction was 7.2%.
As for `Cc1cccc(C)c1NC(=O)c1ccc(CN2CCc3ccccc3C2)cc1`, the cell count reduction was -6.8%.
For `O=C(Cc1ccc(S(=O)(=O)N2CCOCC2)s1)NCCC(c1ccccc1)c1ccccc1`, the cell count reduction is 2.4%.
With `Cc1ccccc1OCC(=O)NCC(=O)OCC(=O)c1ccc2ccccc2c1`, the cell count reduction is 13%.
`O=c1ccn(Cc2ccccc2Cl)cc1`: the cell count reduction is -6.2%.
`Cc1nc(SCC(=O)N2CCc3ccccc3C2)c2c(C)c(C)sc2n1`: the cell count reduction is -25.7%.
`COc1ccc(Nc2nc(-c3ccccc3)cs2)cc1`: the cell count reduction was 3.5%.
Take `COC(=O)C(C)C1Sc2ccccc2NC1=O` (configuration not stated): the cell count reduction was 90.9% (active).
For the molecule `CCCOC(=O)Nc1sc2c(c1C(=O)OCC)CCC2`, the cell count reduction is 11.4%.
Under `Cc1ccc(NC(=S)N/N=C2/CCCc3c(C)cc(C)cc32)cc1` stands -6.1%; under `COc1ccc(/C=N\NC(=O)c2sc(N)nc2C)cc1OC`, -1.3%.
Regarding `CC1(C)N=C(c2ccccn2)C(C)(C)N1O`, the cell count reduction is 10.6%.
